From PubChem BioAssay
Values joined by “and” are separate entries in the source; they are usually repeats but may differ in a detail not shown here. Equal values may be shown once. Active and inactive are the calls of the source. Unless noted, no rule for the calls is given here.

Columns and labels:
[1] = inhibitors of CD8+ T cell-vesicle binding, pilot screen, LFA-1/ICAM-1 modulator project, MLPCN validation set, flow cytometry (AID 2523;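 active = response below a set limit, under 55% cells CD8-positive and vesicle-bound, and CD8 cells' 90th-percentile brightness under 279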;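 as to vesicle binding response: mean PE anti-B7-1 fluorescence of CD8+ cells relative to row control; 100% = QL9-loaded vesicles with DMSO vehicle in the same plate row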); conditions: 2C mouse CD8+ T cells, at 7 µM, stronger effect = lower value; double positive events: measured here: CD8+/vesicle+ event percentage
[2] = target: Integrin beta-1 (Homo sapiens) + Integrin alpha-4 (Homo sapiens) (UniProt P13612+P05556); experiment: inhibition of HUTS-21 binding to VLA-4, pilot screen, VLA-4 allosteric modulator project, U937 cells, HUTS-21 mAb, flow cytometry, validation set (AID 2674;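 active = inhibition above 50%, about 3 SD of the validation set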;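 also: antibody binding induced by the VLA-4 ligand LDV present at three times its Kd; 0% = LDV ligand with antibody and no compound and 100% = antibody without LDV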); conditions: HUTS-21 LIBS mAb binding, at 6.7 µM, stronger effect = higher value
[3] = superoxide lowering in aged yeast cells, pilot screen, validation compound set (AID 2706;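 active = superoxide response below 65% of plate, a cut near 3 SD across the whole screen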;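 also: yeast exposed to compound for one week at 30 degrees C before staining; 100% = mean of all compound wells on the same plate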); conditions: S. cerevisiae aging, superoxide DHE fluorescence; at 10 µM; stronger effect = lower value
[4] = target: Beta-adrenergic receptor kinase 1 (Homo sapiens) (UniProt P25098); experiment: GRK2 binders displacing RNA aptamer, biochemical, validation, human GRK2, bead flow cytometry (AID 488806;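 active = aptamer binding inhibition above 30%, about 3 SD of noise from non-fluorescent compounds; inactive = inhibition at or below 30%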); conditions: bead-bound GRK2, FAM-aptamer displacement, at 10 µM, stronger effect = higher value
[5] = target: Beta-2 adrenergic receptor (Homo sapiens) (UniProt P07550); experiment: beta2AR agonists driving receptor internalization, pilot screen, cell-based, FAP fluorogen, flow cytometry, validation set (AID 504459;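 active = percent response above 42, roughly 3 SD of non-fluorescent test compounds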;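 also: agonist-driven loss of surface beta2AR via internalization measured by FAP dye flow cytometry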); conditions: Am2.2-beta2AR cells, FAP surface receptor flow cytometry; at 10 µM; stronger effect = higher value
[6] = target: AP-2 complex subunit beta (Homo sapiens) (UniProt P63010); experiment: inhibitors of arrestin peptide binding to AP2, pilot screen, biochemical, validation set, GST-AP2 beads, flow cytometry (AID 504541;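 active = inhibition above 54%, about 3 SD of non-fluorescent compounds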;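 also: AP2 carries R879A mutation and is captured from E. coli lysate; bead-bound FITC arrestin peptide fluorescence measuring arrestin peptide binding to AP2; 0% = DMSO wells and 100% = excess unlabeled arrestin peptide control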); conditions: FITC arrestin peptide, at 10 µM, stronger effect = higher value
[7] = yeast V-ATPase proton transport modulators, S. cerevisiae, pHLuorin, HTS validation (AID 504600; in the data active = response above about 15%;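 also: plate controls were DMSO for no effect and reference compound for full effect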); conditions: S. cerevisiae pHLuorin cytosolic pH, at 10 µM, stronger effect = higher value
[8] = tested on: anti-desmoglein-3 scFv antibody binding to human DSG3; experiment: inhibitors of anti-DSG3 scFv binding to DSG3, pilot screen, biochemical, validation compound set, bead-based, flow cytometry (AID 588368;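 active = binding below the plate cutoff, the plate median minus 3 SD, with a reading above zero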;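 also: signal is the median channel fluorescence of bead-bound GFP antibody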); conditions: Protein G beads, DSG3-Fc, scFv-GFP binding, at 10 µM, stronger effect = lower value
[9] = tested on: Botulinum neurotoxin type F light chain protease (Clostridium botulinum); experiment: Botulinum neurotoxin type F light chain protease inhibition, multiplex microsphere flow cytometry, validation set (AID 588459); conditions: multiplex microsphere protease substrate cleavage assay, at 10 µM, stronger effect = higher value
[10] = target: Botulinum neurotoxin type A (Clostridium botulinum) (UniProt P0DPI0); experiment: BoNT/A light chain protease inhibitors, biochemical, multiplex microsphere flow cytometry, validation set (AID 588460); conditions: at 10 µM, stronger effect = higher value
[11] = target: Lethal factor (Bacillus anthracis) (UniProt P15917); experiment: Lethal factor protease inhibitors, Bacillus anthracis, multiplex microsphere cleavage assay, validation set (AID 588461); conditions: flow cytometry, at 10 µM, stronger effect = higher value
[12] = inhibitors of fungal efflux pumps CDR1, CDR2, MDR1, pilot screen, validation compound set, multiplex, phenotypic (AID 588506;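 active = efflux inhibition above 0.42, the validation set average plus 4 SD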;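 also: Nile Red retained in cells so higher fluorescence means more efflux inhibition; 0 = negative control wells and 1 = enniatin B 25 µM full block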); conditions: S. cerevisiae pump-expressing triplex, Nile Red efflux flow cytometry; at 10 µM; stronger effect = higher value
[13] = target: ATP-binding cassette sub-family B member 6 (Homo sapiens) (UniProt Q9NP58); experiment: ABCB6 transporter inhibitors, pilot screen, K562-ABCB6 cells, flow cytometry, validation set (AID 588550;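 active = inhibition above the screen-wide mean plus 3 SD, about 51%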;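 also: 0% = DMSO wells and 100% = benzethonium chloride 70 µM positive control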); conditions: K562-ABCB6 porphyrin accumulation, 1 h, at 10 µM, stronger effect = higher value
[14] = promoters of myeloid differentiation in arrested cells, primary screen, cell-based, GFP/MAC1 double positive, flow cytometry, validation set (AID 588685;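 active = differentiation response of at least 50%, scaled between solvent and reference control, from cells with both markers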;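 also: compound exposure lasts four days before antibody staining and flow analysis; 0% = DMSO wells and 100% = 5 µM fulvestrant positive control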); conditions: ER-HoxA9 marrow cells, stronger effect = higher value

Integrin beta-1 (Homo sapiens) + Integrin alpha-4 (Homo sapiens), sequence (P05556 whole entry, looked up): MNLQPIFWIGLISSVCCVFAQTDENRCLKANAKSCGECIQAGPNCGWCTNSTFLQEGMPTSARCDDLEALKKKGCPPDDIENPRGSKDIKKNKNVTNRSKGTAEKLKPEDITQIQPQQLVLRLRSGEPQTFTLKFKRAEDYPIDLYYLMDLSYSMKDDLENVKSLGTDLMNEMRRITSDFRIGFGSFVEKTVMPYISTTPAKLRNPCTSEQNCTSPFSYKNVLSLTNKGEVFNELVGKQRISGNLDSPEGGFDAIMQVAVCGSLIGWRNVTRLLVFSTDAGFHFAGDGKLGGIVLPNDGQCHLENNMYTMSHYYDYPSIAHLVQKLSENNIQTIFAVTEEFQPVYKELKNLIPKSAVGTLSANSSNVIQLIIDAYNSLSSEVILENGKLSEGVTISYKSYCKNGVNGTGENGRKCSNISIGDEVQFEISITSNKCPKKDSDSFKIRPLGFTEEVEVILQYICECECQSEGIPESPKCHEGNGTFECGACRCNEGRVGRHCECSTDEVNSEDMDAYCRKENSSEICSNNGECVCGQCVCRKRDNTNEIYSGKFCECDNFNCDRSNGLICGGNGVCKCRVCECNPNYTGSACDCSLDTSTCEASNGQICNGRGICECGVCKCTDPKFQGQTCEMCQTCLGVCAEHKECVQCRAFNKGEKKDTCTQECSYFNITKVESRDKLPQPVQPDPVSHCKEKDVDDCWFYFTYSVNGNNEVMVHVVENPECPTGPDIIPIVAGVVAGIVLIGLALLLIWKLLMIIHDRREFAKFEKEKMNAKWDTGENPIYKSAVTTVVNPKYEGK
Integrin beta-1 (Homo sapiens) + Integrin alpha-4 (Homo sapiens), sequence (P13612 whole entry, looked up): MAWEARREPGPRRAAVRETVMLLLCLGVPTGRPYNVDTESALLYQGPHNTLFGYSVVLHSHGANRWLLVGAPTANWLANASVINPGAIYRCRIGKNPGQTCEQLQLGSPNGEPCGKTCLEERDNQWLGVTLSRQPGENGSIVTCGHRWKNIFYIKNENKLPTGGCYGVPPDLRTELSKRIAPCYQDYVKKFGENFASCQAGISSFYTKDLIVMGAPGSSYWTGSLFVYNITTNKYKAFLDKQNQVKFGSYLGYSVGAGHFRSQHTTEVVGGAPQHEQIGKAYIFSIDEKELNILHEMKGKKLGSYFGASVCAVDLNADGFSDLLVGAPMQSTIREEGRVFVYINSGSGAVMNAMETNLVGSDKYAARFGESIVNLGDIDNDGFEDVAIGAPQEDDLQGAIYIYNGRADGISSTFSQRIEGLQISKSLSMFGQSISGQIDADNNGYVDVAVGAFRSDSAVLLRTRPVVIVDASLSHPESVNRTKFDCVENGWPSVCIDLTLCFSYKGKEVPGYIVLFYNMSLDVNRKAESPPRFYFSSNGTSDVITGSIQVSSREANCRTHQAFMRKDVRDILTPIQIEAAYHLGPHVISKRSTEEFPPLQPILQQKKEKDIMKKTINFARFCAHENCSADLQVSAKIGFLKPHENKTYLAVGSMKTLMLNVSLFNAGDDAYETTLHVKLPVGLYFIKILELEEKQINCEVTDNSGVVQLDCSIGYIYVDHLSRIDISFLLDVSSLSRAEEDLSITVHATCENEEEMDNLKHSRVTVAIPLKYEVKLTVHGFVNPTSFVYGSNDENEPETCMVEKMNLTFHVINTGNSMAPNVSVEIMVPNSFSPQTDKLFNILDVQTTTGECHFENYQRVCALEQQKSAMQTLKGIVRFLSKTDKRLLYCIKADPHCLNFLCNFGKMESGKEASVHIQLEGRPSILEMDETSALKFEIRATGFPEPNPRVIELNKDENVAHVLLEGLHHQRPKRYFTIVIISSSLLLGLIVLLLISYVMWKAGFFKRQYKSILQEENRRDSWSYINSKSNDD
Beta-adrenergic receptor kinase 1 (Homo sapiens), sequence (P25098 whole entry, looked up): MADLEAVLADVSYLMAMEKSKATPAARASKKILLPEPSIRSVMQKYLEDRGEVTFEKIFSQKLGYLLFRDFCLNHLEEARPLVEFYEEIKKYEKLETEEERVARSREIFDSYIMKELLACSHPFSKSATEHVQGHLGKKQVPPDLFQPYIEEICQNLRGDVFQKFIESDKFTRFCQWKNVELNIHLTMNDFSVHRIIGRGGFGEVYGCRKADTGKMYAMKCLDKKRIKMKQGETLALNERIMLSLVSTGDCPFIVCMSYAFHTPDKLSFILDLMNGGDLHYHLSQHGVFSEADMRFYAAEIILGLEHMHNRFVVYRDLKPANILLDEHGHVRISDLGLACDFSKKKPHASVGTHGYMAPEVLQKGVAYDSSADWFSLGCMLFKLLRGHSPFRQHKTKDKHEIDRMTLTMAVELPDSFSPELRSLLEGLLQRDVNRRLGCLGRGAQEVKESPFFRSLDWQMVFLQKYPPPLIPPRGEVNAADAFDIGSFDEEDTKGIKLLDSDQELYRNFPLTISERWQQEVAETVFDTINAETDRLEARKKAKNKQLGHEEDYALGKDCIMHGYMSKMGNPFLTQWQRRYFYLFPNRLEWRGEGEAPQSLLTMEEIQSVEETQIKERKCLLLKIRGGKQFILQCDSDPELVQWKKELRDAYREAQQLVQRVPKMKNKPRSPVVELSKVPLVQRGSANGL
ATP-binding cassette sub-family B member 6 (Homo sapiens), sequence (Q9NP58 whole entry, looked up): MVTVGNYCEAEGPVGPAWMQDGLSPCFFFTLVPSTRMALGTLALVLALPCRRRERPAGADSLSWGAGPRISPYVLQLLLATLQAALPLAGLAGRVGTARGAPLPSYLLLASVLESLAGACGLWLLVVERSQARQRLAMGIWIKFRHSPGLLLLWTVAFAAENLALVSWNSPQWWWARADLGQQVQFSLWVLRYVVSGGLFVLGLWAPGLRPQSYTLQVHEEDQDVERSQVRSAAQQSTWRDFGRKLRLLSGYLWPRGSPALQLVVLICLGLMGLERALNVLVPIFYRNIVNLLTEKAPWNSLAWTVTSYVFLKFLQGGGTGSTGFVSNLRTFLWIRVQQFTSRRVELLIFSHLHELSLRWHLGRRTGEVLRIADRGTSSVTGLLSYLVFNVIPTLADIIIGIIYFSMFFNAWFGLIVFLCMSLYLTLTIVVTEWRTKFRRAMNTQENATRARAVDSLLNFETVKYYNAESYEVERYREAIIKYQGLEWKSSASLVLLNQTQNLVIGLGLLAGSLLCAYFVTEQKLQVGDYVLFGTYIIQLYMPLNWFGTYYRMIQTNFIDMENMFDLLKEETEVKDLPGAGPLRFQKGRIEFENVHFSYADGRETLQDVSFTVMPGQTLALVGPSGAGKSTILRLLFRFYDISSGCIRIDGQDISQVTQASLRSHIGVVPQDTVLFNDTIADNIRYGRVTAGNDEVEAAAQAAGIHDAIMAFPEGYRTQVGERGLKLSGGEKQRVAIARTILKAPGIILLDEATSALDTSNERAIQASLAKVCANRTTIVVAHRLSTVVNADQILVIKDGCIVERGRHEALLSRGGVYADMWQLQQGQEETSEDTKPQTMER
Beta-2 adrenergic receptor (Homo sapiens), sequence (P07550 whole entry, looked up): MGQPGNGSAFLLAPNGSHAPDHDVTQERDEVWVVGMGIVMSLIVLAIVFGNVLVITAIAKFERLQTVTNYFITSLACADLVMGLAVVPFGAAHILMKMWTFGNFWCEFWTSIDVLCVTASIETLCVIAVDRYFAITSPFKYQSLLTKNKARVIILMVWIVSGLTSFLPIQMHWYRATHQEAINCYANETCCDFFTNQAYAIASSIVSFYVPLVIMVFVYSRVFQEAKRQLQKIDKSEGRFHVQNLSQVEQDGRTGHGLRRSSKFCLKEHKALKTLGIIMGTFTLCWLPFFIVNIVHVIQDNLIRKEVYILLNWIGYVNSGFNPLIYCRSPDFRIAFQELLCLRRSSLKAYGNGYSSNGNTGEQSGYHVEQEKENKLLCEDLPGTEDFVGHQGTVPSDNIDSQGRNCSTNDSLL
Botulinum neurotoxin type A (Clostridium botulinum), sequence (P0DPI0 whole entry, looked up): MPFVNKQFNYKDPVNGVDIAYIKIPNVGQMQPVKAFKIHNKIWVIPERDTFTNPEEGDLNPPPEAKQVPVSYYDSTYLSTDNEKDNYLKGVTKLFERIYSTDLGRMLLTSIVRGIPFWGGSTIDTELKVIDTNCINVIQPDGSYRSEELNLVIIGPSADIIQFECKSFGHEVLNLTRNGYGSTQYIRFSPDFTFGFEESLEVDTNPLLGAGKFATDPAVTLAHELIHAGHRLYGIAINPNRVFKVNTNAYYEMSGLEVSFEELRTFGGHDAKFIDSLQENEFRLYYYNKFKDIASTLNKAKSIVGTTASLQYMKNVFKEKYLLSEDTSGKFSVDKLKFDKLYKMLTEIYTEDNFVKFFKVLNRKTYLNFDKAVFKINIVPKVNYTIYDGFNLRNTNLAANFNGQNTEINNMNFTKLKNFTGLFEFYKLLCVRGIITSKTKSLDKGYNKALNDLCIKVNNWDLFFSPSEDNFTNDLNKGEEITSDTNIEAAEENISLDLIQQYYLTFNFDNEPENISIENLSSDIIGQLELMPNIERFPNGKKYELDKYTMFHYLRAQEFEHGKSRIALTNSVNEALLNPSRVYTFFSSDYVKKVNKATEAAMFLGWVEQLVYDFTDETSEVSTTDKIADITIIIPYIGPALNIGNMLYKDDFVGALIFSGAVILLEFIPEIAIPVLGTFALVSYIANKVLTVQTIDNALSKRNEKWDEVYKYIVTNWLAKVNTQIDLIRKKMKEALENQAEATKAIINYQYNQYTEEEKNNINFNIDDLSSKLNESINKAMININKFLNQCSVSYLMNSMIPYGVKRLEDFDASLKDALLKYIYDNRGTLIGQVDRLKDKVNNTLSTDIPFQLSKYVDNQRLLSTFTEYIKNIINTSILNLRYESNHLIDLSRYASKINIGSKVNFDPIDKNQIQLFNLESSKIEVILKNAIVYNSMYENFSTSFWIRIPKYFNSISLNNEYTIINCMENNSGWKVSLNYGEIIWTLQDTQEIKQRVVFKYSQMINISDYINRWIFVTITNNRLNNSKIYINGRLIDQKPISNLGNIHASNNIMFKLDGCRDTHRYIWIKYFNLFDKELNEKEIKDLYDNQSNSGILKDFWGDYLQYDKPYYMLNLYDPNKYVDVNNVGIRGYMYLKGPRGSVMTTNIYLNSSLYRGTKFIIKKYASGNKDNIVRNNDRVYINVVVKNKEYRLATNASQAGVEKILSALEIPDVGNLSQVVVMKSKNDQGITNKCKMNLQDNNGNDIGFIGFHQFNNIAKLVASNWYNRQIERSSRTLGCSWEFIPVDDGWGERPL

Compound | double positive events [1] [%] | vesicle binding response [1] | inhibition [2] | superoxide response (% of plate) [3] | aptamer binding inhibition [4] | response [5] | inhibition [6] | response [7] | binding (% of control) [8] | inhibition [9] | inhibition [10] | inhibition [11] | efflux inhibition (fraction of control) [12] | inhibition [13] | differentiation response [14]
CCCC(=O)OCC[N+](C)(C)C | 63.6 | 145% (inactive) | 14.2% (inactive) | 92.5% (inactive) | 4% (inactive) | 9.88% (inactive) | 5.57% (inactive) | 5.81% (inactive) | 108% (inactive) | -3.8% (inactive) | -2.9% (inactive) | 1.4% (inactive) | -0.06 (inactive) | 13% (inactive) | 2.46% (inactive)
COc1cc(/C=C2\C(=O)NC(=O)N(c3ccccc3)C2=O)c([N+](=O)[O-])cc1OC | 61.7 | 106% (inactive) | 13.7% (inactive) | 102% (inactive) | 3% (inactive) | 0.05% (inactive) | 5.39% (inactive) | 3.62% (inactive) | 105% (inactive) | -4.1% (inactive) | -1.1% (inactive) | -1.8% (inactive) | -0.09 (inactive) | -21% (inactive) | -8.96% (inactive)
CN1[C@@H]2CC(OC(=O)[C@H](CO)c3ccccc3)C[C@H]1[C@@H]1O[C@@H]12 (stereo not given in full) |  |  |  |  |  |  |  |  |  | -2.9% (inactive) | -2.7% (inactive) and -1% (inactive) |  |  |  | 
c1cc(-c2ccncc2)ccn1 |  |  |  |  |  |  |  |  |  | 0.7% (inactive) | -1.9% (inactive) |  |  |  | 
C[C@]12CC[C@@H]3c4ccc(O)c(O)c4CC[C@H]3[C@@H]1CC[C@@H]2O | 51 | 107% (inactive) | 27.7% (inactive) | 101% (inactive) | -1% (inactive) |  | 1.47% (inactive) | -0.32% (inactive) | 108% (inactive) | 0.2% (inactive) | -0.1% (inactive) | 2% (inactive) | -0.28 (inactive) | 7% (inactive) | 3.03% (inactive)
CCN(CC)CC#CCOC(=O)C(O)(c1ccccc1)C1CCCCC1 (stereo not given) |  |  |  |  |  |  |  |  |  | -1.7% (inactive) | 0.6% (inactive) |  |  |  | 
COc1ccc2c3c([nH]c2c1)C(C)=NCC3 | 57.1 | 218% (inactive) | -16.1% (inactive) | 102% (inactive) | -10% (inactive) |  | 10.6% (inactive) | -11.3% (inactive) | 172% (inactive) | -22.6% (inactive) | -5.4% (inactive) | -104% (inactive) | -0.24 (inactive) | -229% (inactive) | 20.8% (inactive)
NC(N)=NC(=O)c1nc(Cl)c(N)nc1N |  |  |  |  |  |  |  |  |  | -3.3% (inactive) | -0.3% (inactive) |  |  |  | 
Cc1c2ccncc2c(C)c2c1[nH]c1ccccc12 | 61 | 710% (inactive) |  | 84.9% (inactive) | -5% (inactive) | -323% (inactive) | 5.87% (inactive) | -2.57% (inactive) | 180% (inactive) | 2.4% (inactive) | 2.8% (inactive) | 2% (inactive) | 0.3 (inactive) |  | 18% (inactive)
Cc1cc(Cl)cc2c1NC(=O)[C@]21[C@@H]2C(=O)N(Cc3ccccc3)C(=O)[C@@H]2[C@@H]2CCCN21 |  |  |  |  |  |  |  |  |  | 2.1% (inactive) | 1.7% (inactive) | 2.3% (inactive) |  |  | 
CCOC(=O)C1=C(C)N[C@@]2(O)c3ccccc3C(=O)[C@@]12O |  |  |  |  |  |  |  |  |  | 2.4% (inactive) | 0.5% (inactive) | -1.2% (inactive) |  |  | 
